# Source: PubChem BioAssay (EPA / NIEHS)
# Records with an inconclusive call do not appear. Activity calls are given as the source filed them. Rule for the calls: active = hit-call score of the fitted dose curve at least 0.9, where 1 is the maximum; inconclusive = response in the unintended direction; inactive = score below 0.9.
# Experiments:
# [1] = TOX21_p53_BLA_p2_viability: Viability Assessment in the Tox21 HCT-116 p53 Agonism Beta-lactamase Assay, Phase 2 (AID 2283591);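 note: compound exposure lasted 16 h at 37 °C; actives lower the ATP signal meaning cytotoxicity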
# How it was run: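 HCT-116 p53-bla cells (4000/well) rested 5 h at 37C, then received compounds in DMSO (217-fold dilution) for 16 h at 37C, 5% CO2. After the CCF4 read, CellTiter-Glo was added; ATP luminescence was read after 30 min at room temperature.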
# [2] = molecular target: Cellular tumor antigen p53 (Homo sapiens) (UniProt P04637); test: TOX21_p53_BLA_p2_ratio: Tox21 HCT-116 p53 Agonism Beta-lactamase Assay, Ratio, Phase 2 (AID 2283592)
# How it was run: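 In this cell-based reporter format, HCT116 cells were dosed with chemicals delivered from DMSO by 217-fold dilution and incubated 16 h at 37C. Emission at 460 and 530 nm after 2 h CCF4-AM loading provided the ratio, fitted upward versus DMSO.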
# [3] = TOX21_p53_BLA_p3_viability: Viability Assessment in the Tox21 HCT-116 p53 Agonism Beta-lactamase Assay, Phase 3 (AID 2283593);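 note: cells exposed to compound for 16 h before reading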
# How it was run: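 HCT-116 cells (4000/well) rested 5 h at 37C, then got DMSO compounds by pin tool (217-fold dilution) for 16 h at 37C, 5% CO2. After the bla read, CellTiter-Glo was added and luminescence read at 30 min, room temperature.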
# [4] = molecular target: Cellular tumor antigen p53 (Homo sapiens) (UniProt P04637); test: TOX21_p53_BLA_p3_ratio: Tox21 HCT-116 p53 Agonism Beta-lactamase Assay, Ratio, Phase 3 (AID 2283596)
# How it was run: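 HCT116 p53-bla cells (4000/well) given compound in DMSO (217-fold dilution) after 5 h, incubated 16 h at 37C. CCF4-AM substrate 2 h at room temperature; 460/530 nm emission ratio, gain fitted against DMSO.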
# [5] = TOX21_p53_BLA_p4_viability: Viability Assessment in the Tox21 HCT-116 p53 Agonism Beta-lactamase Assay, Phase 4 (AID 2283597);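 note: hits lower the luminescence signal meaning cytotoxicity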
# How it was run: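 We seeded HCT116 p53 reporter cells at 4000/well and waited 5 h. We then added compounds in DMSO at a 217-fold dilution and incubated for 16 h. Viability was read as CellTiter-Glo luminescence after 30 min at RT.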
# [6] = molecular target: Cellular tumor antigen p53 (Homo sapiens) (UniProt P04637); test: TOX21_p53_BLA_p5_ratio: Tox21 HCT-116 p53 Agonism Beta-lactamase Assay, Ratio, Phase 5 (AID 2283599)
# How it was run: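 HCT-116 cells carrying a p53-inducible beta-lactamase reporter were seeded at 4000 cells/well and dosed after 5 h with compound in DMSO (217-fold dilution). After 16 h at 37C, CCF4-AM substrate was added for 2 h, and the 460/530 nm emission ratio was scored as gain-of-signal versus DMSO.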
# [7] = TOX21_p53_BLA_p5_viability: Viability Assessment in the Tox21 HCT-116 p53 Agonism Beta-lactamase Assay, Phase 5 (AID 2283600)
# How it was run: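 Compounds, pinned from DMSO at 217-fold dilution, were left on the cells for 16 h. The viability endpoint was ATP content measured by CellTiter-Glo luminescence, where falling signal reflects cytotoxicity.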
# [8] = molecular target: Cellular tumor antigen p53 (Homo sapiens) (UniProt P04637); test: TOX21_p53_BLA_p4_ratio: Tox21 HCT-116 p53 Agonism Beta-lactamase Assay, Ratio, Phase 4 (AID 2283601)
# How it was run: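 HCT116 cells carrying an inducible beta-lactamase reporter were plated at 4000 cells/well, rested 5 h, then exposed to compounds in DMSO (217-fold dilution) for 16 h at 37C. CCF4-AM substrate was loaded 2 h at room temperature; 460/530 nm emission ratio scored gain-of-signal versus DMSO.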
# Sequence of Cellular tumor antigen p53 (Homo sapiens) (P04637 whole entry, looked up): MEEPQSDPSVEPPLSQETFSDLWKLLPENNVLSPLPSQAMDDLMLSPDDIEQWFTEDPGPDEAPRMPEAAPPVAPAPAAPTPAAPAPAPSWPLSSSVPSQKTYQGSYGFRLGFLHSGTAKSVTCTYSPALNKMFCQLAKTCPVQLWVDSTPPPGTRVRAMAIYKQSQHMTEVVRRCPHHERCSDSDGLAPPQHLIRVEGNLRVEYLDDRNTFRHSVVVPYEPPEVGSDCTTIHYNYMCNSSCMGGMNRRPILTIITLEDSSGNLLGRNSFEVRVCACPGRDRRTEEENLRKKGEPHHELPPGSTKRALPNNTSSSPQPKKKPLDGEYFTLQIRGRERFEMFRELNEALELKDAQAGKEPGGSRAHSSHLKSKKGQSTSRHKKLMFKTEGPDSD
Structure (SMILES),outcome [1],outcome [2],outcome [3],outcome [4],outcome [5],outcome [6],outcome [7],outcome [8],AC50 [4],AC50 [8],AC50 [2],AC50 [6],AC50 [1],AC50 [3],AC50 [5],AC50 [7]
Brc1ccccc1-c1ccccc1,inactive,inactive,inactive,inactive,inactive,inactive,inactive,inactive,,,,,,,,
CCCN1C[C@H](CSC)C[C@@H]2c3cccc4[nH]cc(c34)C[C@H]21,inactive,inactive,inactive,inactive,inactive,inactive,inactive,inactive,,,,,,,,
CN(C)c1nc(N(C)C)nc(N(C)C)n1,inactive,inactive,inactive,inactive,inactive,inactive,inactive,inactive,,,,,,,,
CCOC(=O)/C=C(C)/C=C/C=C(C)/C=C/c1c(C)cc(OC)c(C)c1C,inactive,inactive,inactive,inactive,inactive,inactive,inactive,inactive,,,,,,,,
O=C(c1ccc(O)cc1)c1ccc(O)c(O)c1O,inactive,inactive,inactive,inactive,inactive,inactive,inactive,inactive,,,,,,,,
CC=C(C(=CC)c1ccc(O)cc1)c1ccc(O)cc1,inactive,inactive,inactive,,inactive,inactive,inactive,,4.02 µM (active),3.75 µM (active),,,,,,
O=C1C(=O)c2ccccc2C(O)=C1C1CCC(c2ccc(Cl)cc2)CC1 (centres undefined),inactive,,inactive,,inactive,,inactive,inactive,1.61 µM (active),,10.3 µM (active),10.3 µM (active),,,,
COc1cc(N)c(Cl)cc1C(=O)NC1CCN(CCCOc2ccc(F)cc2)CC1OC (centres undefined),inactive,inactive,inactive,inactive,inactive,inactive,inactive,inactive,,,,,,,,
CC(=O)OCCN(CCOC(C)=O)c1ccc(N=Nc2ccc([N+](=O)[O-])cc2C#N)cc1,inactive,inactive,inactive,inactive,inactive,inactive,inactive,inactive,,,,,,,,
COc1ccc(S(=O)(=O)Nc2nnc(CC(C)C)s2)cc1,inactive,inactive,inactive,inactive,inactive,inactive,inactive,inactive,,,,,,,,
C=CC(=O)O,inactive,inactive,inactive,inactive,inactive,inactive,inactive,inactive,,,,,,,,
CCN(CC)C(=O)/C(C#N)=C/c1cc(O)c(O)c([N+](=O)[O-])c1,inactive,,inactive,inactive,inactive,inactive,inactive,inactive,,,33.7 µM (active),,,,,
CC1=C2[C@H](/C=C(\C)C(=O)O)CC[C@@H](C)[C@H]2CC1,inactive,inactive,inactive,inactive,inactive,inactive,inactive,inactive,,,,,,,,
CN(C)CCN(C)CCN(C)C,inactive,inactive,inactive,inactive,inactive,inactive,inactive,inactive,,,,,,,,
NC(N)=NCC1COc2ccccc2O1 (centres undefined),inactive,inactive,inactive,inactive,inactive,inactive,inactive,inactive,,,,,,,,
CCCCCCCCCCCCOCCOCCOCCOCCOCCOCCOCCOCCOCCO,,,,,,,,,19.7 µM (active),37.7 µM (active),13.5 µM (active),36.9 µM (active),31.5 µM (active),27 µM (active),20 µM (active),23 µM (active)
Cc1c(Cl)cccc1Nc1ccccc1C(=O)O,,,,,,,inactive,,21.1 µM (active),17.7 µM (active),19.4 µM (active),21.6 µM (active),5.79 µM (active),23 µM (active),10.2 µM (active),
O=S(=O)(O)CC(S)CS (centres undefined),inactive,inactive,inactive,inactive,inactive,inactive,inactive,inactive,,,,,,,,
COc1cc(NS(C)(=O)=O)ccc1Nc1c2ccccc2nc2ccccc12,,,,,,,,,8.11 µM (active),1.36 µM (active),7.65 µM (active),22.1 µM (active),12.8 µM (active),15.1 µM (active),25.6 µM (active),33.6 µM (active)
CC(C)(C)C(=O)C(Oc1ccc(Cl)cc1)n1ccnc1 (centres undefined),inactive,inactive,inactive,inactive,inactive,inactive,inactive,inactive,,,,,,,,
CCCCCCCCOc1ccccc1C(=O)Nc1ccc(C(=O)OCC[N+](C)(CC)CC)cc1,,inactive,,inactive,,inactive,,inactive,,,,,28.9 µM (active),30.5 µM (active),19 µM (active),32.8 µM (active)
COc1nc(N)nc2c1ncn2[C@@H]1O[C@H](CO)[C@@H](O)[C@@H]1O,inactive,inactive,inactive,inactive,inactive,inactive,inactive,inactive,,,,,,,,
S=C1NC=NC2N=CNC12 (centres undefined),,,,,,,inactive,,7.71 µM (active),8.02 µM (active),7.37 µM (active),6.33 µM (active),2.15 µM (active),2.33 µM (active),2.3 µM (active),
